This is a sample that favours compounds with a hit; in the whole collection about 2.1% have one here.
Measles CPE – protection of cells from measles virus; Measles virus-infected cells, CPE protection, absorbance; protection (pct of control), % at 4 µM; actives 1.5% (n = 140,000); in the data active means protection mostly above about 24%, no sharp cut-off; inactive means mostly below about 26%
NFkB transloc inh – blocks IL-1B driven NFkB nuclear translocation in HUVEC cells. actives 0.43% (n = 94,000). HUVEC IL-1B NFkB p65 nuclear translocation imaging. AID 796. inhibition, % at 2 µM;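 active means inhibition above about 30% together with a positive call from visual inspection of the well image, limit read from the data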;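 further: nuclear over cytoplasmic p65 intensity ratio measured by imaging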
IL1B cytotox – toxic to HUVEC cells under IL-1B stimulation. HUVEC cell count loss, Hoechst imaging, IL-1B stimulated. cell count reduction, % at 2 µM. actives 0.41% (n = 94,000);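 active means cell count reduction more than 3 SD above the screen-wide mean, cut at about 70% in these data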
IL1B NFkB pot – enhances IL-1B driven NFkB nuclear translocation; HUVEC IL-1B NFkB p65 nuclear translocation imaging; activation, % at 2 µM; actives 0.3% (n = 94,000);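 active means activation above 40%, about the mean plus 3 SD, also judged a hit on visual image review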;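 further: percent activation is computed from the nuclear over cytoplasmic p65 intensity ratio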
Numbers stand for hits.

What do the screens show for `CCOC(=O)CSc1nnc(-c2ccc(Cl)cc2Cl)o1`?
Measles CPE: 42; NFkB transloc inh: inactive; IL1B cytotox: inactive; IL1B NFkB pot: inactive

What do the screens show for `Cc1cc(C)c2c(n1)sc1c(=O)n(Cc3ccccc3Cl)nnc12`?
Measles CPE: inactive; NFkB transloc inh: inactive; IL1B cytotox: inactive; IL1B NFkB pot: inactive

What do the screens show for `COCCCNc1ncnc2nc[nH]c12`?
Measles CPE: inactive; NFkB transloc inh: inactive; IL1B cytotox: inactive; IL1B NFkB pot: inactive

What do the screens show for `Cc1noc(C)c1COC(=O)Cc1ccc(Cl)c(Cl)c1`?
Measles CPE: 40; NFkB transloc inh: inactive; IL1B cytotox: inactive; IL1B NFkB pot: inactive

Results for OCCN1CCN(c2nc(-c3ccccc3)c3cc(Cl)ccc3n2)CC1 ?
Measles CPE: 63; NFkB transloc inh: inactive; IL1B cytotox: inactive; IL1B NFkB pot: inactive

What do the screens show for `COc1cc(NC(=O)CN2CCC(Cc3ccccc3)CC2)c(C)cc1[N+](=O)[O-]`?
Measles CPE: 70

What do the screens show for `Cc1n[nH]c(=O)nc1NCCN(C)C`?
Measles CPE: inactive; NFkB transloc inh: inactive; IL1B cytotox: inactive; IL1B NFkB pot: inactive

What do the screens show for `COc1ccc(-c2nc3c(n2O)CCCC3=O)cc1OC`?
Measles CPE: 89; NFkB transloc inh: inactive; IL1B cytotox: inactive; IL1B NFkB pot: inactive

Results for S=C(Nc1ccccc1)Nc1cc(Cl)ccc1Oc1ccccc1 ?
Measles CPE: 33; NFkB transloc inh: inactive; IL1B cytotox: inactive; IL1B NFkB pot: inactive

Results for CCn1cc(/C=N\NC(=O)c2ccc(F)cc2)cn1 ?
Measles CPE: 29

Results for O=C(COc1ccccc1Cl)NCc1ccco1 ?
Measles CPE: inactive; NFkB transloc inh: 99; IL1B cytotox: 80; IL1B NFkB pot: inactive

What do the screens show for `Cc1c(C)c2ccc(Oc3ccc([N+](=O)[O-])cc3C(F)(F)F)c(C)c2oc1=O`?
Measles CPE: inactive; NFkB transloc inh: inactive; IL1B cytotox: inactive; IL1B NFkB pot: 67

Results for CCNC(=S)N/N=C/c1ccc(-c2ccccc2)o1 ?
Measles CPE: inactive

What do the screens show for `COc1ccccc1CN1CC(C(=O)N2CCN(c3ccc(F)cc3)CC2)CC1=O` (stereo not given)?
Measles CPE: inactive; NFkB transloc inh: inactive; IL1B cytotox: inactive; IL1B NFkB pot: 41

Results for CCOc1ccc(C(=O)Nc2cccc([N+](=O)[O-])c2)cc1Br ?
Measles CPE: inactive

Results for CC(C)(C)NC(=O)CN(C(=O)CSc1nnc(COc2ccccc2)o1)c1cccc(F)c1 ?
Measles CPE: 31; NFkB transloc inh: inactive; IL1B cytotox: inactive; IL1B NFkB pot: inactive

How did Cc1nn(C)c(C)c1S(=O)(=O)N1CCC(C(=O)NCC2COc3ccccc3O2)CC1 (stereo not given) do in these assays?
Measles CPE: inactive; NFkB transloc inh: inactive; IL1B cytotox: inactive; IL1B NFkB pot: 42

How did COc1ccc(NC(=O)Cn2nnc(-c3ccccc3NC(=O)C3CC3)n2)cc1 do in these assays?
Measles CPE: inactive

What do the screens show for `Cc1onc(-c2ccccc2Cl)c1C(=O)N1CCN=C1SCc1cccnc1`?
Measles CPE: inactive; NFkB transloc inh: inactive; IL1B cytotox: inactive; IL1B NFkB pot: inactive

What do the screens show for `COc1ccc(C(=O)C(OC(=O)CNC(=O)c2ccco2)c2ccccc2)cc1` (stereo not given)?
Measles CPE: 53; NFkB transloc inh: inactive; IL1B cytotox: inactive; IL1B NFkB pot: inactive

Results for COc1cccc(C2C(C(=O)Nc3ccccc3)=C(C)N=c3s/c(=C/c4ccc(OCC(=O)O)cc4)c(=O)n32)c1 (stereo not given) ?
Measles CPE: inactive

What do the screens show for `CCC(CC)NC(=O)Cc1ccccc1OC`?
Measles CPE: inactive; NFkB transloc inh: inactive; IL1B cytotox: inactive; IL1B NFkB pot: inactive

Results for CCN1CCc2c(sc3c2c(NCc2ccco2)nc2nnnn23)C1 ?
Measles CPE: 35

How did O=C(CCc1nc(-c2ccccc2F)no1)Nc1ccc(Oc2ccccc2)cc1 do in these assays?
Measles CPE: inactive; NFkB transloc inh: inactive; IL1B cytotox: inactive; IL1B NFkB pot: inactive

How did Clc1ccc(Cl)c(OCCCCNCc2ccccc2)c1 do in these assays?
Measles CPE: inactive

How did CCOc1ccc(Br)cc1S(=O)(=O)Nc1ccc(N2CCOCC2)cc1 do in these assays?
Measles CPE: 77; NFkB transloc inh: inactive; IL1B cytotox: inactive; IL1B NFkB pot: inactive

What do the screens show for `CS(=O)(=O)Nc1ccccc1C(=O)O`?
Measles CPE: 51

What do the screens show for `CCN(CC)S(=O)(=O)c1ccc(OC)c(NC(=S)Nc2cccc(C)c2C)c1`?
Measles CPE: 45

How did O=C(C1CCC(=O)N1Cc1ccccc1Cl)N1CCN(c2ccc(F)cc2)CC1 (stereo not given) do in these assays?
Measles CPE: inactive; NFkB transloc inh: inactive; IL1B cytotox: 78; IL1B NFkB pot: inactive

What do the screens show for `Cc1nn(CC(=O)Nc2ccccn2)c(C)c1[N+](=O)[O-]`?
Measles CPE: inactive; NFkB transloc inh: inactive; IL1B cytotox: inactive; IL1B NFkB pot: inactive

What do the screens show for `Cc1cc(Cl)c(OCCCSc2nc(C)cc(=O)[nH]2)c(Br)c1`?
Measles CPE: inactive; NFkB transloc inh: inactive; IL1B cytotox: 90; IL1B NFkB pot: inactive

How did CC1CCN(S(=O)(=O)c2cn(CC(=O)N3CC(C)CC(C)C3)c(=O)c3ccccc23)CC1 (stereo not given) do in these assays?
Measles CPE: inactive

How did O=S(=O)(NCCc1ccncc1)c1cc(Br)ccc1F do in these assays?
Measles CPE: inactive; NFkB transloc inh: inactive; IL1B cytotox: 92; IL1B NFkB pot: inactive

What do the screens show for `CC(NC(=O)OCc1ccccc1)C(=O)Oc1cc2oc(=O)cc(-c3ccccc3)c2cc1Cl` (stereo not given)?
Measles CPE: 29

Results for CC(C)(C)SCCNC(=O)c1ccc(NS(C)(=O)=O)cc1 ?
Measles CPE: inactive; NFkB transloc inh: inactive; IL1B cytotox: inactive; IL1B NFkB pot: inactive

Results for COc1ccc(CN2CC(C(=O)N3CCOCC3)CC2=O)cc1 (stereo not given) ?
Measles CPE: inactive; NFkB transloc inh: inactive; IL1B cytotox: inactive; IL1B NFkB pot: inactive

How did COc1ccc(CNC(=O)CCCc2ccccc2)cc1 do in these assays?
Measles CPE: 31

What do the screens show for `O=c1[nH]c(-c2ccccc2O)nc2c1CCCC2`?
Measles CPE: inactive

What do the screens show for `CCCCC(=O)Nc1ccc(C(=O)Nc2ccc(S(=O)(=O)Nc3nccc(C)n3)cc2)cc1`?
Measles CPE: inactive

Results for CCOC(=O)CN(C(=O)CSc1nnc(CNc2ccc(C)cc2C)o1)c1ccccc1 ?
Measles CPE: inactive; NFkB transloc inh: inactive; IL1B cytotox: inactive; IL1B NFkB pot: inactive

What do the screens show for `O=C1CC(C(=O)N2CCN(c3ccc(F)cc3)CC2)CN1CCc1ccccc1` (stereo not given)?
Measles CPE: inactive; NFkB transloc inh: inactive; IL1B cytotox: inactive; IL1B NFkB pot: inactive

What do the screens show for `O=C(Nc1cccc2ccccc12)c1ccc(OC(=S)N2CCOCC2)cc1`?
Measles CPE: 109

Results for Cc1cc(/C=C2/NC(=O)N(c3ccccc3)C2=O)c(C)n1C(C)C ?
Measles CPE: 55
